Several values for one entry are separate records, joined by “and”; a condition that tells them apart may be missing. Identical values can stand only once. In all, about 5,500 compounds went through this assay and about 2,000 (36%) were called active. About 18% were inconclusive and are not listed. The list shows a part of the results. A number with no mark means an inactive call. Rule as the data show it: active = normalized growth mostly below about 0.91 (no sharp cut-off); inconclusive = no clear call, values can overlap the other calls; inactive = mostly above about 0.92.
Experiment: chemical genetic growth profiling, strain panel (AID 1159580);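 also: tested at 20 µM; growth read once vehicle control cultures reached saturation at 30 °C; 1 = growth at the plate median or of vehicle wells; lower values mean less growth of the strain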
Conditions: S. cerevisiae deletion strains, growth OD

SMILES: OCCN1CCN(CCCN2c3ccccc3Sc3ccc(Cl)cc32)CC1
- normalized growth (locus YAL013W, strain DEP1, active compounds read low): 1.02 and 1.01
- normalized growth (locus YAL021C, strain ccr4, active compounds read low): 1
- normalized growth (locus YAL026C, strain drs2, active compounds read low): 0.674 (active)
- normalized growth (locus YAL030W, strain snc1, active compounds read low): 1.01
- normalized growth (locus YAL040C, strain CLN3, active compounds read low): 0.984
- normalized growth (locus YBL061C, strain skt5, active compounds read low): 0.996
- normalized growth (locus YBR009C, strain hhf1, active compounds read low): 0.998
- normalized growth (locus YBR021W, strain FUR4, active compounds read low): 0.988
- normalized growth (locus YBR023C, strain chs3, active compounds read low): 0.996
- normalized growth (locus YBR171W, strain sec66, active compounds read low): 1.01
- normalized growth (locus YBR229C, strain ROT2, active compounds read low): 1.01
- normalized growth (locus YBR231C, strain swc5, active compounds read low): 1
- normalized growth (locus YBR279W, strain paf1, active compounds read low): 0.998
- normalized growth (locus YCL011C, strain gbp2, active compounds read low): 0.997
- normalized growth (locus YCL016C, strain dcc1, active compounds read low): 0.994
- normalized growth (locus YCL029C, strain bik1, active compounds read low): 0.984
- normalized growth (locus YCL061C, strain MRC1 (second series), active compounds read low): 1.01
- normalized growth (locus YCL061C, strain MRC1, active compounds read low): 1
- normalized growth (locus YCL069W, strain vba3, active compounds read low): 1.01
- normalized growth (locus YCR088W, strain abp1, active compounds read low): 1.01
- normalized growth (locus YDL005C, strain med2, active compounds read low): 1.01
- normalized growth (locus YDL035C, strain GPR1, active compounds read low): 0.996
- normalized growth (locus YDL040C, strain nat1, active compounds read low): 1
- normalized growth (locus YDL074C, strain BRE1, active compounds read low): 0.955
- normalized growth (locus YDL101C, strain DUN1, active compounds read low): 1.01
- normalized growth (locus YDL134C, strain PPH21, active compounds read low): 1.02
- normalized growth (locus YDL185W, strain tfp1, active compounds read low): 0.996
- normalized growth (locus YDL192W, strain arf1, active compounds read low): 1.01
- normalized growth (locus YDR001C, strain nth1, active compounds read low): 1
- normalized growth (locus YDR069C, strain doa4, active compounds read low): 0.987
- normalized growth (locus YDR101C, strain arx1, active compounds read low): 0.959
- normalized growth (locus YDR137W, strain rgp1, active compounds read low): 1.33 [resistant] (active)
- normalized growth (locus YDR150W, strain NUM1, active compounds read low): 1.03
- normalized growth (locus YDR159W, strain sac3, active compounds read low): 1.01
- normalized growth (locus YDR162C, strain NBP2, active compounds read low): 1
- normalized growth (locus YDR195W, strain ref2): 1.12
- normalized growth (locus YDR297W, strain sur2, active compounds read low): 0.997
- normalized growth (locus YDR318W, strain mcm21, active compounds read low): 0.966
- normalized growth (locus YDR334W, strain swr1, active compounds read low): 1
- normalized growth (locus YDR335W, strain msn5, active compounds read low): 1
- normalized growth (locus YDR363W, strain ESC2, active compounds read low): 0.995
- normalized growth (locus YDR388W, active compounds read low): 0.979
- normalized growth (locus YDR392W, strain spt3, active compounds read low): 0.998
- normalized growth (locus YDR502C, strain sam2, active compounds read low): 0.96
- normalized growth (locus YEL003W, strain gim4, active compounds read low): 0.988
- normalized growth (locus YEL037C, strain rad23, active compounds read low): 1
- normalized growth (locus YEL061C, strain CIN8 (second series), active compounds read low): 1
- normalized growth (locus YEL061C, strain CIN8, active compounds read low): 1.01
- normalized growth (locus YER002W, strain NOP16, active compounds read low): 1.04
- normalized growth (locus YER015W, strain faa2, active compounds read low): 1
- normalized growth (locus YER016W, strain bim1, active compounds read low): 1
- normalized growth (locus YER110C, active compounds read low): 0.998
- normalized growth (locus YER111C, strain swi4, active compounds read low): 1
- normalized growth (locus YER155C, strain BEM2 (second series), active compounds read low): 0.971
- normalized growth (locus YER155C, strain BEM2, active compounds read low): 1.03
- normalized growth (locus YER167W, strain BCK2, active compounds read low): 1.01
- normalized growth (locus YFR010W, strain ubp6, active compounds read low): 0.976
- normalized growth (locus YGL078C, strain dbp3, active compounds read low): 0.994
- normalized growth (locus YGL086W, strain mad1, active compounds read low): 0.993
- normalized growth (locus YGL167C, strain pmr1, active compounds read low): 0.989
- normalized growth (locus YGL173C, strain kem1, active compounds read low): 0.972
- normalized growth (locus YGL227W, strain vid30, active compounds read low): 1.01
- normalized growth (locus YGL240W, strain doc1, active compounds read low): 1.04
- normalized growth (locus YGL248W, strain PDE1, active compounds read low): 1.02
- normalized growth (locus YGL253W, strain hxk2, active compounds read low): 0.997
- normalized growth (locus YGR078C, strain PAC10, active compounds read low): 0.997 and 0.999
- normalized growth (locus YGR135W, strain pre9, active compounds read low): 0.958
- normalized growth (locus YGR229C, strain SMI1, active compounds read low): 0.958
- normalized growth (locus YGR252W, strain gcn5, active compounds read low): 0.931
- normalized growth (locus YHR013C, strain ard1, active compounds read low): 0.995
- normalized growth (locus YHR027C, strain rpn1, active compounds read low): 0.988
- normalized growth (locus YHR030C, strain SLT2, active compounds read low): 1.02 and 0.987
- normalized growth (locus YHR079C, strain IRE1 (second series), active compounds read low): 0.984
- normalized growth (locus YHR079C, strain IRE1, active compounds read low): 0.993
- normalized growth (locus YHR094C, strain hxt1, active compounds read low): 0.992
- normalized growth (locus YHR129C, strain ARP1, active compounds read low): 1.01
- normalized growth (locus YHR142W, strain chs7, active compounds read low): 1.01
- normalized growth (locus YHR200W, strain rpn10, active compounds read low): 0.986
- normalized growth (locus YIL066C, strain RNR3, active compounds read low): 0.998
- normalized growth (locus YIL073C, strain SPO22, active compounds read low): 1.01
- normalized growth (locus YIL125W, strain kgd1, active compounds read low): 0.991
- normalized growth (locus YIR030C, strain dcg1, active compounds read low): 0.997
- normalized growth (locus YJL092W, strain hpr5, active compounds read low): 1
- normalized growth (locus YJL095W, strain BCK1 (second series), active compounds read low): 1
- normalized growth (locus YJL095W, strain BCK1, active compounds read low): 0.977 and 0.981
- normalized growth (locus YJL115W, strain asf1, active compounds read low): 1
- normalized growth (locus YJL129C, strain trk1, active compounds read low): 1.01
- normalized growth (locus YJL134W, strain LCB3, active compounds read low): 1.01
- normalized growth (locus YJL154C, strain vps35, active compounds read low): 1.01
- normalized growth (locus YJL164C, strain tpk1, active compounds read low): 0.988
- normalized growth (locus YJL166W, strain qcr8, active compounds read low): 1.01
- normalized growth (locus YJL168C, strain set2, active compounds read low): 0.991
- normalized growth (locus YJL187C, strain SWE1 (second series), active compounds read low): 1
- normalized growth (locus YJL187C, strain SWE1, active compounds read low): 1
- normalized growth (locus YJR043C, strain POL32, active compounds read low): 1.02
- normalized growth (locus YJR066W, strain TOR1, active compounds read low): 0.954
